Growth inhibition data for 40 compounds are collected here from PubChem BioAssay (NCI).

The structures appear in SMILES notation. About 79,000 compounds went through this panel and 15% of them were active in at least one assay; those are over-represented in the sample as a whole. Values without a mark were called inactive. Activity calls are given as the source filed them. Cut-off read from the data, not from the text of the source: active = growth inhibition above about 70%; inactive = the rest.

The assay in a line: NCI Yeast Anticancer Drug Screen. Data for the mlh1 rad18 strain (AID 175). Particulars: S. cerevisiae mlh1 rad18 strain growth inhibition; at 5.0 µM (retest, dose inferred, filed as 0.5); stronger effect = higher value. In a few lines: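 In this whole-cell yeast screen, a strain with altered DNA damage repair is challenged with compound, and its growth is measured against matched vehicle-treated controls.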
Consider `CCOC(=O)CNC(=O)C1C2c3ccccc3C(c3ccccc32)C1C(=O)O` (stereo not given), for which the growth inhibition is -1%.
Turning to `O=[N+]([O-])c1ccc(NP(=S)(Nc2ccc([N+](=O)[O-])cc2)c2ccccc2)cc1`, the growth inhibition was 68%.
With `O=P(c1ccccc1)(c1ccccc1)c1ccccc1.[Cl][Sn]([c]1ccccc1)([c]1ccccc1)[c]1ccccc1`, the growth inhibition is 99% (active).
As to `CC(C)(C)OOC(=O)/C=C\C(=O)OOC(C)(C)C`, the growth inhibition was 1%.
Consider `Cc1cc2c(cc1O)C(C)(C)CCC2(C)C`, for which the growth inhibition was -2%.
The same measure for `N#CC(C#N)=Cc1ccc(Cl)o1`: 1%; for `COc1c(Br)cc(/C=C/[N+](=O)[O-])cc1Br`: 98% (active).
The same measure for `[O]=[Sb]([OH])([OH])[c]1ccc(NC2OC(CO)C(O)C(O)C2O)cc1` (stereo not given): 1%.
The same measure for `NC(=S)C1=C(N)Oc2c(c(=O)oc3ccccc23)C1c1ccc(Br)cc1` (stereo not given): -2%; for `COS(=O)(=O)c1ccccc1`: 8%.
Regarding `O=[N+]([O-])c1cc[n+]([O-])c2ccccc12`, the growth inhibition is 99% (active).
To `O=C(c1ccccc1)c1c(CC(O)c2cccnc2)n(C(=O)c2ccccc2)c2ccccc12` (stereo not given) belongs 2%.
For the compound `Nc1nc2ncnc(N)c2nc1-c1ccc(N(CCCl)CCCl)cc1`, the growth inhibition was -5%.
The same measure for `O=C1c2ccccc2CCC1Br` (stereo not given): -13%.
For `CC1CCCC[N-]1.CC1CCCC[N-]1.N#C[S-].N#C[S-].[Cd]` (stereo not given), the growth inhibition is 16%.
The same measure for `CCOP(=O)(OCC)/C(C#N)=C/c1ccc(Br)cc1`: -19%; for `CN(CCCl)Cc1ccc(OCc2ccccc2)c(OCc2ccccc2)c1`: 3%.
The same measure for `O=C(O)c1cccc2cccc(C(=O)O)c12.[Hg]`: 99% (active); for `S=c1[nH]c2ccccc2s1.[Pb]`: -5%.
The same measure for `COc1ccc([As](O[As](c2ccc(OC)cc2)c2ccc(OC)cc2)c2ccc(OC)cc2)cc1`: 99% (active); for `CC1=C/C(=C2/N=C(N(C)C)SS2)C(C)=N1`: 5%.
As to `CN1C2CCC1c1c([nH]c3ccccc13)C2` (stereo not given), the growth inhibition was -7%.
As for `C[CH2][Sn]([Br])([CH2]C)[c]1ccccc1CN(C)C`, the growth inhibition was 22%.
Regarding `O=C(CCl)Nc1ccc(Cl)cc1`, the growth inhibition is 1%.
Regarding `ClC1CCCCC1[Se](Cl)(Cl)C1CCCCC1Cl` (stereo not given), the growth inhibition is 43%.
Take `Cc1cc(C(C)(C)c2ccc(O)c(C)c2)ccc1O`: the growth inhibition is 0%.
The same measure for `O=[N+]([O-])O.[In]`: 13%; for `[pH]1p2[pH]p3p1p3[pH]2.c1cc[c]([Ge]([c]2ccccc2)[c]2ccccc2)cc1.c1cc[c]([Ge]([c]2ccccc2)[c]2ccccc2)cc1.c1cc[c]([Ge]([c]2ccccc2)[c]2ccccc2)cc1`: 19%; for `C1=CC2CCC[N-]C2N1.C1=CC2CCC[N-]C2N1.[I][Pt+2][I]` (stereo not given): 23%.
Turning to `O=[N+]([O-])/C=C/c1cccc(F)c1`, the growth inhibition is 59%.
To `O=[N+]([O-])c1ccc(CS(=O)(=O)C(Cl)(Cl)Cl)o1` belongs 18%.
The same measure for `CC(=O)[O][Hg][c]1ccc(N)[c]([Hg][O]C(C)=O)c1`: 99% (active).
For the compound `CNP(=O)(Oc1cc(Cl)c(Cl)cc1Cl)N1CCN(c2ccccc2)CC1` (stereo not given), the growth inhibition is -5%.
The same measure for `Cc1ccc2c(c1)N(CCN(CCCl)CCCl)c1c(ccc3ccccc13)S2`: 11%; for `CC1(C(=O)O)CCCC2(C)c3cc(O)ccc3CCC12` (stereo not given): 3%; for `C#CC(O)(CC)CC`: -1%.
Regarding `CC1CC[N-]C(C)C1.CN(C)C=O.[Cl][Pt][Cl]` (stereo not given), the growth inhibition was 25%.
For the compound `CN1CCN(c2ccc3nc(-c4ccc5nc(-c6ccc(N(C)CCCl)cc6)[nH]c5c4)[nH]c3c2)CC1`, the growth inhibition is -16%.
To `CC(=O)NNc1ccccc1` belongs 14%; to `CC(C)[S-].CC(C)[S-].[Pt+2].c1ccc([PH+](c2ccccc2)c2ccccc2)cc1.c1ccc([PH+](c2ccccc2)c2ccccc2)cc1`, 4%.
